Measurements taken from PubChem BioAssay (NCI).
Compounds without any hit were thinned out: in the full panel of roughly 79,000, 15% have a hit. Unmarked numbers belong to inactive results. Calls of active or inactive are those of the source. Rule as the data show it: active = growth inhibition above about 70%; inactive = the rest.

Assay: NCI Yeast Anticancer Drug Screen. Data for the mec2-1 strain (AID 157)
Details: S. cerevisiae mec2-1 strain, at 50.0 µM (retest, dose inferred, filed as 5.0), hits give high values
Procedure, shortened: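 Strain: mec2-1 (DNA repair/cell cycle alteration). Compound exposure, then growth measured; inhibition expressed relative to vehicle.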
In the case of `O=C1c2ccc3ccccc3c2CCC1[n+]1ccc2ccccc2c1` (stereo unspecified), the growth inhibition is reported as 76% (active).
In the case of `Cc1cc(NC(=S)SCc2ccc(Cl)cc2)c([N+](=O)[O-])cc1C`, the growth inhibition is reported as 97% (active).
Compound `N#CC(O)C(Br)(Br)Br` (stereo unspecified) has a growth inhibition of 38%.
With `C[CH2][Ge]([CH2]C)[CH2]C.C[CH2][Ge]([Cl])[CH2]C.C[CH2][Ge][CH2]C` the growth inhibition was 98% (active).
Work on `COC1C(=[N+]=[N-])C(=O)NC(=O)N1C1OC(COC(c2ccccc2)(c2ccccc2)c2ccccc2)C(O)C1O` (stereo unspecified) yielded a growth inhibition of 10%.
`CC(=O)Oc1ccc(C)c(C(C)C(Cl)(Cl)Cl)c1` (stereo unspecified) showed a growth inhibition of 50%.
For `OC(c1ccccc1)c1cccc(Br)c1` (stereo unspecified), the growth inhibition was 77% (active).
For `CC/C(=C1\C=CC(=O)S1)C(CC)c1ccc(OC(C)=O)cc1` (stereo unspecified), the growth inhibition was 99% (active).
Work on `COc1ccc(/C=C2/C(=O)NC3SC=C(c4cccc([N+](=O)[O-])c4)N23)cc1` (stereo unspecified) yielded a growth inhibition of 2%.
Work on `O=C1O/C(=C2\OC(=O)c3ccccc32)c2ccccc21` yielded a growth inhibition of 0%.
For `Clc1ncccc1-n1cccc1/C=N\N=C/c1cccn1-c1cccnc1Cl`, the growth inhibition was 98% (active).
With `Clc1nc2cc3nc(Cl)c(Cl)nc3cc2nc1Cl` the growth inhibition was 93% (active).
With `CC(=O)c1c2c(cc3c1CC1(Cc4cc5c(cc4C1)C(=O)CCC5)C3)CCCC2` (stereo unspecified) the growth inhibition was 25%.
Work on `CCCCOS(=O)(=O)c1ccc(C)cc1` yielded a growth inhibition of -22%.
With `C[N+]1(c2ccccc2)C=C(c2ccccc2)SC1=S` (stereo unspecified) the growth inhibition was 68%.
For `COc1ccc(/C=N/N=c2\[nH][nH]/c(=N\N=C\c3ccc(OC)c4ccccc34)c3ccccc23)c2ccccc12`, the growth inhibition was 59%.
For `CCCCCCCCCCCCCCCCN`, the growth inhibition was 99% (active).
With `CCCCCCCCCCCC[S+](C)C` the growth inhibition was 80% (active).
In the case of `CP(=O)(c1ccccc1)c1ccccc1`, the growth inhibition is reported as 5%.
With `CCCCCCCCCCCC(=O)OC/C=C/COC(=O)c1ccccc1` the growth inhibition was 31%.
Compound `O=C(O)CCC(O)=C1S(=O)(=O)OCCOS1(=O)=O` has a growth inhibition of 10%.
For `CCOC(=O)C1SC(=Nc2cccc(Cl)c2C)N=C1C` (stereo unspecified), the growth inhibition was 72% (active).

Same assay, conditions: S. cerevisiae mec2-1 strain, at 50.0 µM, hits give high values
In the case of `CC(=O)NNc1nc(C)c(C(=O)NNC(=O)C(=O)Nc2c(C)cccc2C(C)C)s1`, the growth inhibition is reported as 33%.
In the case of `COc1cc(C2CC(=O)c3ccccc3O2)ccc1O` (stereo unspecified), the growth inhibition is reported as 92.7% (active).
In the case of `CCC1CCC2C3CC=C4CC(OC(C)=O)C(N)CC4(C)C3CCC12C` (stereo unspecified), the growth inhibition is reported as 92.3% (active).
Work on `COc1ccccc1C1c2cc3c(cc2OC(N2CCOCC2)C1C)OCO3` (stereo unspecified) yielded a growth inhibition of 14.2%.
`O=C1C=C/C(=C(/c2ccc(O)c(O)c2)c2ccccc2S(=O)(=O)O)C=C1O` showed a growth inhibition of -0.5%.
In the case of `N#CSC#Cc1ccc(C#CSC#N)cc1`, the growth inhibition is reported as 84.5% (active).
For `Cc1c2ccccc2c(CCl)c2ccc3ccccc3c12`, the growth inhibition was 97.2% (active).
With `Oc1ccc(C(=C(Br)c2ccccc2)c2ccc(O)cc2)cc1` the growth inhibition was 91.5% (active).
With `Clc1ccc(/C=N/Nc2c3ccccc3nc3ccccc23)c(Cl)c1` the growth inhibition was 46%.
In the case of `CCCC#CCCOC(=O)c1cc([N+](=O)[O-])cc([N+](=O)[O-])c1`, the growth inhibition is reported as 98.5% (active).
In the case of `CCOc1ccc2c(c1)n([O-])c1ccccc1[n+]2=O`, the growth inhibition is reported as 97.4% (active).
For `COc1ccc(/C(Cl)=C(\c2ccc(OCCN(C)C)cc2)c2ccc(OC(=O)C(C)(C)C)cc2)cc1`, the growth inhibition was 92% (active).
In the case of `CCCCCCCCCCCCCCCCSC(=NC)NC`, the growth inhibition is reported as 99.2% (active).
With `N#Cc1ccc(Oc2nc3ccccc3nc2-c2ccccc2)cc1` the growth inhibition was 22.2%.
With `Cc1ccc2c(c1)nc1n2C(N)=Nc2ccccc2S1` the growth inhibition was 45.3%.
For `COc1cc(NCc2ccc3nc(-c4ccccc4)c(N)nc3c2)cc(OC)c1OC`, the growth inhibition was -9.45%.
With `O=C(OCCC1CCCCC1)c1cc([N+](=O)[O-])cc([N+](=O)[O-])c1` the growth inhibition was 75% (active).
For `O=C1c2ccc3ccccc3c2CCC1[n+]1ccc2ccccc2c1` (stereo unspecified), the growth inhibition was 77.3% (active).
In the case of `Cc1cc(NC(=S)SCc2ccc(Cl)cc2)c([N+](=O)[O-])cc1C`, the growth inhibition is reported as 98.2% (active).
With `N#CC(O)C(Br)(Br)Br` (stereo unspecified) the growth inhibition was 74.3% (active).
In the case of `C[CH2][Ge]([CH2]C)[CH2]C.C[CH2][Ge]([Cl])[CH2]C.C[CH2][Ge][CH2]C`, the growth inhibition is reported as 98.6% (active).
With `COC1C(=[N+]=[N-])C(=O)NC(=O)N1C1OC(COC(c2ccccc2)(c2ccccc2)c2ccccc2)C(O)C1O` (stereo unspecified) the growth inhibition was 80.7% (active).
`CC(=O)Oc1ccc(C)c(C(C)C(Cl)(Cl)Cl)c1` (stereo unspecified) showed a growth inhibition of 42.8%.
In the case of `OC(c1ccccc1)c1cccc(Br)c1` (stereo unspecified), the growth inhibition is reported as 59.8%.
With `CC/C(=C1\C=CC(=O)S1)C(CC)c1ccc(OC(C)=O)cc1` (stereo unspecified) the growth inhibition was 89.3% (active).
Compound `COc1ccc(/C=C2/C(=O)NC3SC=C(c4cccc([N+](=O)[O-])c4)N23)cc1` (stereo unspecified) has a growth inhibition of 10.9%.
For `O=C1O/C(=C2\OC(=O)c3ccccc32)c2ccccc21`, the growth inhibition was 7.55%.
Work on `Clc1ncccc1-n1cccc1/C=N\N=C/c1cccn1-c1cccnc1Cl` yielded a growth inhibition of 6.3%.
`Clc1nc2cc3nc(Cl)c(Cl)nc3cc2nc1Cl` showed a growth inhibition of 16.3%.
`CC(=O)c1c2c(cc3c1CC1(Cc4cc5c(cc4C1)C(=O)CCC5)C3)CCCC2` (stereo unspecified) showed a growth inhibition of -16%.
`CCCCOS(=O)(=O)c1ccc(C)cc1` showed a growth inhibition of -82.3%.
Work on `C[N+]1(c2ccccc2)C=C(c2ccccc2)SC1=S` (stereo unspecified) yielded a growth inhibition of 20.6%.
Work on `COc1ccc(/C=N/N=c2\[nH][nH]/c(=N\N=C\c3ccc(OC)c4ccccc34)c3ccccc23)c2ccccc12` yielded a growth inhibition of 47.5%.
With `CCCCCCCCCCCCCCCCN` the growth inhibition was 99.4% (active).
In the case of `CCCCCCCCCCCC[S+](C)C`, the growth inhibition is reported as 78.3% (active).
Work on `CP(=O)(c1ccccc1)c1ccccc1` yielded a growth inhibition of 13.2%.
With `CCCCCCCCCCCC(=O)OC/C=C/COC(=O)c1ccccc1` the growth inhibition was -5.05%.
Compound `O=C(O)CCC(O)=C1S(=O)(=O)OCCOS1(=O)=O` has a growth inhibition of 4.25%.
For `CCOC(=O)C1SC(=Nc2cccc(Cl)c2C)N=C1C` (stereo unspecified), the growth inhibition was 88.1% (active).
